# From PubChem
# This is a sample that favours compounds with a hit; in the whole collection about 3.6% have one here.
# IMPase Li cell: IMPase inhibition in cells with lithium potentiation; CHO-M1 cells, IP1 TR-FRET (IP-One), carbachol + lithium; Potency, µM (highest dose often 59.4 µM), for the others: at the highest dose activity, negative = IMPase inhibition, actives largely listed as inhibitors; hit rate 0.35% among 210,000; AID 1457;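 further: IP1 builds up when IMPase is blocked and the TR-FRET signal falls; plate controls were basal vehicle for no effect and high inhibitor control for full effect; nearly all actives have a fitted effect of over 50% in size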
#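 CHO-M1, 2000 cells/well, 16–30 h culture; cpd + low Li+, 30 min 37C; lysis with d2-IP1/Eu-anti-IP1 Ab, 10 min RT; TR-FRET 665/620 ratio and 620 channel; AC50 via Hill.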
# NPSR antagonist: neuropeptide S receptor (human) antagonism, cAMP; Q6W5P4; CHO-NPSR cells, cAMP TR-FRET, antagonist mode; Potency, µM (series often up to 38.3 µM), inactives show at the highest dose activity change, negative = inhibition, hits mostly inhibitors; hit rate 1% among 220,000; AID 1461; further: on the % scale 0 is the no-effect control and ±100 the full control effect; nearly all actives have a fitted effect of over 50% in size
# Sfp PPTase inh: Sfp phosphopantetheinyl transferase inhibition | AID 1490 | Biochemical Sfp PPTase activity, qHTS | hit rate 3.5% among 310,000 | Potency, µM, for inactives: largest response in the series, negative = inhibition, usual class: inhibitors | Q9F4F7;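 further: the enzyme is Sfp with the accession as filed and its product quenches rhodamine fluorescence; 0% = enzyme reaction without inhibitor and -100% = no enzyme wells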
#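 Reaction rates are the 30-min fluorescence difference (ex 525, em 598 nm) in wells containing 15 nM Sfp, 5 uM rhodamine-CoA and 12.5 uM BHQ-2-YbbR at pH 7.6 with 10 mM MgCl2.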
# JMJD2E inh: blocks human JMJD2E demethylase activity; hit rate 1.6% among 230,000; Potency, µM (series often up to 57.1 µM), without a hit: at the highest dose activity change, negative = inhibition, most hits filed as inhibitors; JMJD2E catalytic domain, FDH-coupled NADH fluorescence (FDH is formaldehyde dehydrogenase);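 further: 0% = wells with enzyme and -100% = buffer wells without enzyme; nearly all actives have a fitted effect of over 50% in size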
# Target sequence (B2RXH2 1-337 limits assumed): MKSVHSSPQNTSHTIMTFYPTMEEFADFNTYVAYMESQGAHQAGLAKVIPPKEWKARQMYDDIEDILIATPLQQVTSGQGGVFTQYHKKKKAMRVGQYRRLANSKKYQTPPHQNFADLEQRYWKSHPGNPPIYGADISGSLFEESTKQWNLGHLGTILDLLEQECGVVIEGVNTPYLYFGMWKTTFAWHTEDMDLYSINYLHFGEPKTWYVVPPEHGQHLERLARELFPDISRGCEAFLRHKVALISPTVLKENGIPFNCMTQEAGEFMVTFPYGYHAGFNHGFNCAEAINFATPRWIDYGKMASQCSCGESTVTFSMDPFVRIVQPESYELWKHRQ
# GCN5L2 inh: blocks human GCN5L2 histone acetyltransferase | Potency, µM (series often up to 58.9 µM), for the others: top-dose activity change, negative = inhibition, hits mostly inhibitors | AID 504327 | Q92830 | hit rate 0.21% among 390,000 | GCN5L2 HAT assay, ThioGlo1 CoA-SH fluorescence; further: on the % scale 0 is the no-effect control and ±100 the full control effect
#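 Compounds, pin-transferred from DMSO stocks, meet 20nM GCN5L2 for 15 min before the reaction begins with H3(1-25) peptide (75uM) and acetyl-CoA (70uM). Thiol-reactive ThioGlo1 reports CoA release over 20 min at room temperature.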
# Epigenetic derep: derepresses silenced GFP reporter in murine cells | AID 1865 | hit rate 0.2% among 280,000 | Potency, µM (titrated, usually from 53.9 µM), for inactives: at the top dose GFP activation, usual class: activators | murine LDR cells, GFP reporter derepression, 30 h; further: % of control where 0% means no effect; nearly all actives have a fitted effect of over 60% in size
#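 Derepression of a silenced CMV-GFP reporter in murine LDR cells is scored by enumerating GFP-positive cells with a laser-scanning microplate cytometer after 30 hours of treatment at 37 C.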
# * marks the source's active call; other numbers are inactive results; u = inconclusive; x = not tested or not shown; [ ] = dose if it differs, or a comment. Unless noted, the call rests on the fitted dose curve; in most records, active means well fitted curve in the direction sought with a large enough effect; inconclusive means small, poorly fitted or top-dose-only effect, or another doubt; inactive means no such curve, though single readings can be large; an effect the other way counts as inactive or inconclusive. Potency means the concentration at half of the fitted maximal effect.
SMILES,IMPase Li cell,NPSR antagonist,Sfp PPTase inh,JMJD2E inh,GCN5L2 inh,Epigenetic derep
Cc1cc2c(N)cccc2nn1,82%[38.3 µM],u,2µM*,u,u,1%
CCOC(=O)Cc1csc(N)n1,-5%[38.3 µM],-1%[46.1 µM],2%,4%,-24%,-6%
CCc1cc2c(=O)c(-c3nc4ccccc4[nH]3)coc2c(CN2CCCCC2C)c1O (stereo unspecified),x,20%[7.67 µM],1%,-11%,-11%,0%
O=C1CC(c2ccccc2C(F)(F)F)c2c(c3ccccc3[nH]c2=O)O1 (stereo unspecified),x,x,x,x,2%,1%
CC(C)(C=O)C1=CC(=O)c2ccccc2C1=O,28%,u,6.3µM*,4%,-10%,2%
O=c1[nH]sc2ccccc12,26%,-10%,5µM*,u,8.9µM*,u
COc1cc(NS(=O)(=O)c2ccc(NC(=S)NC(=O)/C=C/c3ccco3)cc2)ncn1,-5%,10µM*,-27%,-9%,-5%,-2%
c1ccc(CCc2nn3c(-c4ccncc4)nnc3s2)cc1,10%[38.3 µM],-5%[46.1 µM],u,-4%,-1%,-1%
COc1ccc2nc(NNC(=O)C3COc4ccccc4O3)sc2c1 (stereo unspecified),8%,-15%,79µM*,u,0%,0%
O=C(c1cccnc1)N1CCN(Cc2cccc(Br)c2)CC1,9%[38.3 µM],-9%[46.1 µM],89µM*,u,2%,-1%
C=CCc1cccc2cc(-c3nc4ccc(C)cc4[nH]3)c(=O)oc12,x,x,x,x,-9%,4µM*
COC(=O)[C@@H]1C[C@@]2(O)[C@@H](O)[C@@H](O)[C@@H](O)C[C@H]2N1Cc1ccc(-c2ccccc2)cc1,-8%,17%,5%,-30%,7%,2%
COc1ccc(-c2ccc(C#N)c(SCC(=O)NCCc3ccccc3)n2)cc1OC,-15%,u,-9%,u,-1%,0%
CC(C)C[C@H](NC(=O)CNC(=O)[C@H](C)NC(=O)[C@H](CC(C)C)NC(=O)[C@H](CCCNC(=N)N)NC(=O)[C@H](Cc1cnc[nH]1)NC(=O)[C@@H](NC(=O)[C@@H](N)C(C)C)[C@@H](C)O)C(=O)N[C@@H](CC(C)C)C(=O)N[C@@H](CO)C(=O)N[C@@H](CCCNC(=N)N)C(=O)N[C@@H](CO)C(=O)NCC(=O)NCC(=O)N[C@H](C(=O)N[C@H](C(=O)N[C@@H](CCCCN)C(=O)N[C@@H](CC(N)=O)C(=O)N[C@@H](CC(N)=O)C(=O)N[C@@H](Cc1ccccc1)C(=O)N[C@H](C(=O)N1CCC[C@H]1C(=O)N[C@H](C(=O)N[C@@H](CC(N)=O)C(=O)N[C@H](C(=O)NCC(=O)N[C@@H](CO)C(=O)N[C@@H](CCCCN)C(=O)N[C@@H](C)C(=O)N[C@@H](Cc1ccccc1)C(N)=O)C(C)C)[C@@H](C)O)C(C)C)C(C)C)C(C)C,x,x,7%,x,-6%,x
CC(C)CC(CSc1ccc(Br)cc1)N1CCN(CC(C)C)CCC1=O (stereo unspecified),x,x,-9%,x,x,x
Clc1ccc(-c2nnn3c2nc(NC2CCCCC2)c2ccccc23)cc1,x,x,x,x,-2%,1%
O=c1c2ccccc2n2c(=S)[nH]nc2n1-c1ccccc1,x,x,45µM*,x,u,x
O=C(NC1CC1)c1ccc2c(Cl)c3c(nc2c1)CCCC3,10%,-5%,8%,7%,1%,-1%
COc1ccccc1NS(=O)(=O)c1cc(NC(=O)c2cccs2)ccc1N1CCCCC1,3%,-21%,17%,25µM*,-14%,-1%
CC(C)(C)NC(=O)C(c1ccc(O)cc1)N(C(=O)Cn1nnc(-c2ccc(F)cc2)n1)c1ccccc1F (stereo unspecified),6%,13µM*,13%,10%,-14%,-2%
Cc1cccc(-c2nc(CN3CCCC(C(=O)N4CCN(c5cc(Cl)ccc5C)CC4)C3)c(C)o2)c1 (stereo unspecified),x,x,x,x,-7%,-1%
CC(C)C1Cc2c(sc(NC(=S)NC(=O)c3ccccc3)c2C#N)CO1 (stereo unspecified),-14%,2%[46.1 µM],3%,2%,3%,1%
CC1Cc2cc(/C(O)=C3/C(=O)C(=O)N(CCN4CCOCC4)C3c3cccc(Cl)c3)ccc2O1 (stereo unspecified),6.3µM*,19%[46.1 µM],7%,-1%,-20%,-1%
COc1ccc(Nc2nc3ccccc3c3nnc(C)n23)cc1Cl,x,x,x,x,-9%,3%
S=C(Nc1ccc2nsnc2c1)N1CCCC1,4%,u,14µM*,u,u,0%
SMILES,IMPase Li cell,NPSR antagonist,Sfp PPTase inh,JMJD2E inh,GCN5L2 inh,Epigenetic derep
COc1ccccc1N1CCN(S(=O)(=O)c2c(C)nc3sc(C)c(C)n3c2=O)CC1,x,x,x,x,-5%,-2%
Fc1ccc(Nc2nc(NCc3ccco3)c3ccccc3n2)cc1,x,u,13µM*,u,-4%,0%
CNc1ccc(Br)cc(C(=O)/C=C/c2ccc(OC)cc2)c1=O,1%,-43%,u,25µM*,-9%,-1%
O=C(COC(=O)CSc1ccc2ccccc2c1Br)NC1CC1,10µM*,-47%,16%,9%,2%,0%
CO[C@@H]1/C=C\CC(=O)N2CCC[C@@H]2C(=O)OC[C@@H](C)C(=O)OC[C@H]1C,x,x,-6%,x,x,1%[10.1 µM]
N#Cc1c(N)[nH]c(=S)c(C#N)c1-c1ccccc1,13µM*,27%[46.1 µM],40µM*,u,-19%,-4%
